Compound activity (PubChem BioAssay)
TRPML1 agonist – qHTS for Agonists of the Human Mucolipin Transient Receptor Potential 1 (TRPML1); activation, % (concentration not given with the values); AID 624414, 2012; 410,000 tested, 0.12% active; TRPML1-expressing cells, Ca2+ dye fluorescence, FDSS; Mucolipin-1 (Homo sapiens), Q9GZU1; in the data active = activation above about 50%; inconclusive = mostly about 30% to 49%
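In this qHTS format, compounds were pin-transferred onto Ca8-dye-loaded TRPML1-DL cells induced with Tet overnight, and intracellular Ca2+ fluorescence was recorded kinetically for 110 s after a 10 s baseline. A subsequent 4uM final 54-4 (EC80) addition followed by a second 110 s read served as the antagonist phase.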
TRPML1 inh – qHTS for Inhibitors of the Human Mucolipin Transient Receptor Potential 1 (TRPML1); TRPML1-inducible cells, Ca2+ dye fluorescence, FDSS; stronger effect = lower value; inhibition of EC80 agonist-evoked calcium signal; activity change, negative = inhibition, % (concentration not given with the values); 390,000 tested, 0.02% active; in the data active = activity change below about -50%; inconclusive = between about -30% and that limit;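 also: stimulus is agonist 54-4 at its EC80 concentration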
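Tet-induced TRPML1-DL cells loaded with Ca8 no-wash calcium dye were read kinetically on FDSS. Compound addition was followed by EC80 agonist 54-4 (4 uM final); inhibition was read over 110 s.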
GLP-1R agonist – qHTS of GLP-1 Receptor Agonists; Glucagon-like peptide 1 receptor (Homo sapiens), P43220; HEK293 GLP-1R CRE-luciferase, luminescence, 4-6 h; cells express a hypersensitive GLP-1R form; Potency, µM (highest dose often 45.6 µM), hits mostly activators; 380,000 tested, 0.007% active; AID 624172, 2012
Target sequence (P43220 whole entry, looked up): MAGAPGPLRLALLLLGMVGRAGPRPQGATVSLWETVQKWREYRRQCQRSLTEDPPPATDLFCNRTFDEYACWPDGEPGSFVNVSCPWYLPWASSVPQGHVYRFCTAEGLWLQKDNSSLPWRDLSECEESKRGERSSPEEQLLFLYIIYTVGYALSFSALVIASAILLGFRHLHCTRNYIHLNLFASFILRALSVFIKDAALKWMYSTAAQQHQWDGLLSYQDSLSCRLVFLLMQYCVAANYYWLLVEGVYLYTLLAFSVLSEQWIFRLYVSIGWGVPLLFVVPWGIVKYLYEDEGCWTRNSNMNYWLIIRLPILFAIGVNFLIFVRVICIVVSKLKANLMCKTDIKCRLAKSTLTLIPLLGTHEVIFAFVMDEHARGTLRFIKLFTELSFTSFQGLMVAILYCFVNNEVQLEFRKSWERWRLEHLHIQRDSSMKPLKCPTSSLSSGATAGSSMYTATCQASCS
HEK293 tox – qHTS of GLP-1 Receptor Inverse Agonists: Cytotox Screen; HEK293 cAMP-luciferase reporter cells, luminescence, 24 h; Potency, µM (doses to about 38.3 µM), actives largely listed as inhibitors; 410,000 tested, 0.13% active;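 also: loss of luciferase light is scored as toxicity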
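Luminescence readout: signal drop marks cytotoxicity. Plated cells grew 12 h at 37 °C, 5% CO2, received 23 nL compound for 24 h, then got luciferase reagent, read after 12 min at RT.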
GLP-1R inv ag – qHTS of GLP-1 Receptor Inverse Agonists (Inhibition Mode). 410,000 tested, 1.6% active. HEK293 GLP-1R CRE-luciferase, luminescence, 24 h; GLP-1R form is constitutively active. Potency, µM (doses to about 38.3 µM), most hits filed as inhibitors. AID 624417, 2012. Glucagon-like peptide 1 receptor (Homo sapiens), P43220; also: nearly all actives have a fitted effect of over 55% in size
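Cells are plated, allowed 12 hours at 37 deg C, then treated with compounds for 24 hr before luciferase detection reagent is added and luminescence is read after 12 min at room temperature. The HEK293 line carries constitutively active GLP-1R with a cAMP-responsive reporter.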
Hits are given with their value; n = inactive; u = inconclusive; x = no result given. In the library only some 1.8% were active in any assay of this set; here they are far more common. Unless noted, calls follow the shape of the dose curve; as a rule, active = well fitted curve in the direction sought with a large enough effect; inconclusive = small, poorly fitted or top-dose-only effect, or another doubt; inactive = no such curve, though single readings can be large; an effect the other way counts as inactive or inconclusive.

SMILES	TRPML1 agonist	TRPML1 inh	GLP-1R agonist	HEK293 tox	GLP-1R inv ag
O=C(Nc1cc(Cl)cc(Cl)c1)C(c1ccccc1)N1CCCCC1 (configuration not stated)	n	n	n	n	2.2µM
Cc1ccc(NC(=O)CCc2nnc3n(CC(C)C)c(=O)c4ccccc4n23)cc1C	n	n	x	n	n
CCOc1ccc(C(=O)Nc2ccc3nc(Nc4cccc(C(F)(F)F)c4)cc(C)c3c2)cc1OCC	n	n	n	n	n
Fc1ccc2cnc(-c3ccccc3)c(-c3cc(C(F)(F)F)cc(C(F)(F)F)c3)c2c1	n	n	n	n	4.47µM
O=C(c1ccc(F)cc1)c1cn(Cc2ccccc2)c2cc3c(cc2c1=O)OCO3	n	n	x	n	n
Cc1ccc2c(n1)Oc1ccc(C(C)C(=O)OCC(=O)N(C)C)cc1C2 (configuration not stated)	x	x	n	x	x
Cc1ccc2nc(N3C(=O)CNC3=S)sc2c1	n	n	n	u	u
CC(NCC(O)COc1ccc2ccccc2c1)c1ccccc1 (configuration not stated)	n	n	n	u	2.82µM
O=C(CSc1ccc(Cl)cc1)N1CCN(c2c(Cl)cccc2[N+](=O)[O-])CC1	n	n	n	n	2.82µM
Cc1ccc(CCNC(=O)c2cnc3c(C)cccn3c2=O)cc1	n	n	x	n	n
Cc1ccnc2ccc(N)cc12	n	x	x	x	x
N#CC1(c2ccccc2)CCN(S(=O)(=O)c2ccc(OC(F)(F)F)cc2)CC1	n	n	n	n	10µM
C=C1CN(C(C(=O)OC)C(C)C)S(=O)(=O)c2ccc(F)cc21 (configuration not stated)	n	n	x	x	x
CCC(C(=O)NC(=O)NC(C)=O)c1ccccc1 (configuration not stated)	x	x	n	x	x
Nc1cc2c3c(cccc3c1)C(=O)N(CCN1CCCC1)C2=O	n	n	n	n	u
CCOC(=O)c1[nH]c(C)c(CCC(=O)Nc2ccccc2C(=O)OC)c1C	n	n	x	n	n
Cc1ccc(/C=N/NC(=O)c2ccc(N(C)S(=O)(=O)c3ccccc3)cc2)cc1	n	n	n	n	10µM
O=C(NCCc1ccc(Cl)cc1)C1CCN(Cc2cc3ccccc3n2Cc2ccccc2)CC1	n	n	x	n	u
CN(C)CCCCCCCCCCC(=O)/C=N/O	n	n	n	n	10µM
CC(=O)Nc1ccc(Sc2ncccc2C(=O)Nc2cc(Cl)cc(Cl)c2)cn1	n	n	n	n	n
CCOC(=O)c1ccccc1NC(=O)CSc1ncc2c(n1)-c1ccccc1N(CC)S2(=O)=O	n	n	x	n	n
O=C(c1ccc2c(=O)n(-c3ccccc3)c(=O)[nH]c2c1)N1CCN(Cc2cccs2)CC1	n	x	x	x	x
N/C(=N\OC(=O)COc1ccc(Br)cc1Cl)c1ccccn1	n	n	n	n	10µM
COCCCNC1=C(Cl)C(=O)c2ccccc2C1=O	n	n	n	u	u
O=C(CSc1nc2ccccc2nc1Cc1ccc(Cl)cc1)N1CCCCC1	n	n	x	n	10µM
SMILES	TRPML1 agonist	TRPML1 inh	GLP-1R agonist	HEK293 tox	GLP-1R inv ag
COc1cccc(CNC(=O)CN(c2cc(C)cc(C)c2)S(=O)(=O)c2c(C)noc2C)c1	n	n	n	n	10µM
Cc1cccc2sc(NC(=O)C3CSC4(C)CCC(=O)N34)nc12 (configuration not stated)	n	n	n	n	7.08µM
CC(C)(C)c1cc(C(=O)NCCN2CCCC2)cc(C(C)(C)C)c1	n	n	n	n	12.6µM
O=C(NCc1ccccc1)C(c1ccccc1)n1c(-c2ccncc2)nc2ccccc21 (configuration not stated)	x	x	x	n	n
CCOC(=O)c1ccc(NC(=O)CN2C(=O)CC(c3ccc(C)c(C)c3)=Nc3ccccc32)cc1	n	n	x	n	n
COc1cc(OC)c(NS(=O)(=O)c2cc(-c3cnc(C)o3)ccc2OC)cc1Cl	n	n	x	n	u
Cc1cccc(-n2c(SCc3ccc([N+](=O)[O-])cc3)nnc2-c2c[nH]c3ccccc23)c1	n	n	n	n	3.2µM
O=C(Cn1cc(SCc2ccccc2)c2ccccc21)N1CCCCCC1	n	n	x	n	u
Cc1ccc(/C=N/NC(=O)CSc2nc3ccccc3n2Cc2ccccc2)o1	n	n	n	n	n
COc1cc(NC(=O)c2cc(C)nc3c2c(C)nn3-c2ccccc2Cl)cc(OC)c1	n	n	n	n	13µM
S=C(Nc1ccccn1)c1ccccn1	n	n	n	1µM	0.891µM
CCOC(=O)c1nn(-c2ccc(F)cc2)c(-c2ccccc2)c1C(=O)c1ccccc1	n	n	n	n	u
CC1=NN(C(=O)c2ccccc2Cl)C(O)(c2ccccc2)C1 (configuration not stated)	n	n	n	n	u
Cc1ccc(S(=O)(=O)N2C[C@H]3n4c(=O)ccc(=O)n4C[C@H](OC(=O)NCc4ccccc4)[C@@]3(O)C2)cc1	n	n	n	n	u
Cc1ccccc1NCC(=O)N/N=C/c1c(C)c(C(=O)c2ccc(Cl)cc2)n2ccccc12	n	n	n	n	n
N/C(=N\OC(=O)COc1ccc(Cl)cc1Cl)c1ccccn1	n	n	n	n	u
O=C(c1cc(-c2cccc(Br)c2)nc2ccccc12)N1CCCC1	n	n	n	n	10µM
Fc1ccc(CSc2nc3ccccc3[nH]2)c2ccccc12	n	n	n	n	10µM
COc1cc(C(=O)NCCOc2cc(C)ccc2C(C)C)cc(OC)c1OC	n	n	n	n	3.55µM
CN1/C(=C\C=O)C(C)(C)c2ccccc21	n	n	n	n	n
CC(C)(C)n1ncc2c(=O)n(Cc3ccc(C#N)c(F)c3)cnc21	n	n	x	x	x
CC(C)N(Cc1ccccc1)C(=O)C1CCCN(c2ncnc3onc(-c4ccc(F)cc4)c23)C1 (configuration not stated)	n	n	x	n	u
CN1CCN(C(CNS(=O)(=O)c2ccc([N+](=O)[O-])cc2)c2ccc(F)cc2)CC1 (configuration not stated)	n	n	n	n	11µM
S=C(Nc1ccc(Cl)cc1)c1nc2ccccc2s1	n	n	n	n	n
CC(C)(C)Cc1c(-c2ccc(Cl)cc2)nc2ccc(Br)cn12	n	n	n	u	10µM
CCOc1ccc(/C=C/c2nc(C#N)c(NC3CCCCC3)o2)cc1	n	n	x	n	n
COc1ccc(Br)cc1/C=C/C(=O)c1ccc(NC(C)=O)cc1	n	n	n	n	5.01µM
